High-throughput results: PubChem BioAssay, Broad Institute
Sampled rows, rich in hits. Any-hit rate of the full collection: about 4.1%.
Casp6 inh: caspase-6 (human) enzyme inhibition. P55212. purified caspase-6, Z-VEID-R110 cleavage fluorescence. inhibition, % at 12.5 µM. 350,000 tested, 0.53% active. AID 686996;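 active = mean inhibition across replicates at least about 35%, with every replicate also reaching that limit, limit read from the data; inconclusive = only one of the two criteria met; inactive = neither criterion met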
Target sequence (P55212 24-179 limits assumed): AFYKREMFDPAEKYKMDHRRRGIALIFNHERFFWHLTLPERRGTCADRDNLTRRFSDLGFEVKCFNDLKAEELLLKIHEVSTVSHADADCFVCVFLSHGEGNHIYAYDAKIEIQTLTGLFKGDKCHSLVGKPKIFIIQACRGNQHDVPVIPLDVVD
Target sequence (P55212 194-293 limits assumed): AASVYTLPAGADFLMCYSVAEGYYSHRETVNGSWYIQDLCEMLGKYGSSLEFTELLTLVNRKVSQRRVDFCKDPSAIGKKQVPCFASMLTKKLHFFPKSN
PglD DTNB: inhibitors of Campylobacter jejuni PglD acetyltransferase | inhibition, % at 12.5 µM | AID 602405 | 360,000 tested, 0.098% active | purified PglD enzyme, DTNB colorimetric CoA detection; in the data active = inhibition above about 16%, passing the limit was not always enough; inconclusive = no clear call, values can overlap the other calls
NSD2 inh: NSD2 (human) methyltransferase inhibition; 310,000 tested, 0.54% active; NSD2 peptide methylation, AlphaScreen, 120 min; inhibition, % at 12.5 µM; in the data active = inhibition above about 50%
Env fusion inh: inhibitors of HIV Env-mediated cell fusion. HeLa-JRFL Env/CEM21 cell fusion, luciferase. inhibition, % at 12.3 µM. 360,000 tested, 1.1% active. AID 651610;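 active = mean replicate inhibition score of at least 50 and every replicate individually at or above 50; inconclusive = only one of the two criteria met; inactive = mean below 50 and not all replicates reaching 50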
F508del corr: CFTR F508del correction in bronchial cells | CFBE cells, YFP halide quenching; stimulated with forskolin plus potentiator P3; % fluorescence drop versus neutral controls | activity (quench increase), % at 7.58 µM | 350,000 tested, 0.36% active;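 active = mean added fluorescence quench of at least 8% versus neutral control, with both replicates also reaching 8%; inconclusive = only one of the mean or replicate conditions met; inactive = mean below 8% and not both replicates reaching 8%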;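 note: cells transiently co-express mutant CFTR-F508del with the halide-sensitive YFP; corrector assay measuring rescue of mutant channel to the surface after 24 h compound exposure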
ALR inh: human ALR oxidase inhibition via reduced H2O2 | P55789 | 290,000 tested, 3.8% active | inhibition, % (concentration not given with the values) | purified ALR, DTT oxidation, H2O2 HRP-luminol luminescence | AID 485317;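 active = mean replicate inhibition above about 79%, with every replicate also reaching it, limit read from the data; inconclusive = only one of the two criteria met; inactive = mean below limit and not every replicate reaching it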
Target sequence (P55789 whole entry, looked up): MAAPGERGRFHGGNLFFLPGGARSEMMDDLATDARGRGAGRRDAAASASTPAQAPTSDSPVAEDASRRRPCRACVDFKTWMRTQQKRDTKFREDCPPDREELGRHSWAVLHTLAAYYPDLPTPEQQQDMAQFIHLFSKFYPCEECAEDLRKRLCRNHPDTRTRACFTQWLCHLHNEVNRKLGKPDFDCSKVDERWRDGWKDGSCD
Numbers stand for hits; . = inactive; ? = inconclusive; / = no result given; ! = not confirmed by another sample; [ ] = dose if it differs, or a comment.

SMILES	Casp6 inh	PglD DTNB	NSD2 inh	Env fusion inh	F508del corr	ALR inh
COc1ccc(/C=N/NC(=O)c2ccccc2O)cc1Cn1cc(Cl)cn1	/	.	.	/	/	80
C=CCOc1ccc(CNc2ccc3[nH]c(=O)[nH]c3c2)cc1	.	/	.	.	.	99
CC(C)N(c1nnc(N)s1)C(C)C	/	.	.	.	/	96.7
CC(=O)Nc1ccc(S(=O)(=O)N2CCC(C(=O)c3ccc(Cl)cc3)CC2)cc1	.	.	.	56	.	.
COc1ccc(S(=O)(=O)Nc2ccc3c(c2)CC(=O)N([C@H](C)CO)C[C@H](C)[C@H](CN(C)S(=O)(=O)c2ccc(Cl)cc2)O3)cc1	.	.	/	73[16.7 µM]	.	/
Cc1ccc(NC(=O)CSc2nccn(-c3ccc4c(c3)OCCO4)c2=O)cc1	.	/	.	.	.	99
CCOC(=O)N1CCN(C(=O)c2cc3c(=O)n(C)c4ccccc4c3n2C)CC1	.	.	/	66	.	.
O=C(O)c1ccc(N2C(=O)CC(N3CCN(c4cccc(Cl)c4)CC3)C2=O)cc1 (stereo unspecified)	.	.	.	.	.	.
O=C(CSc1nc2ccccc2s1)CSc1nc2ccccc2s1	/	.	/	/	.	.
Cc1cc(NN=Cc2ccccn2)nc2ccccc12	.	/	.	.	.	/
CCN1C=CC(=C2C(=O)c3ccccc3C2=O)C=C1	/	.	.	73.2	/	.
COc1cccc2sc3cc(C#Cc4ccccn4)ccc3c(=O)c12	.	.	/	.	.	.
N#CC1=C(N)Oc2n[nH]c(-c3cccs3)c2C1c1ccncc1 (stereo unspecified)	.	.	.	.	.	/
CCN(CC)c1ccc(C2C3CCCCC3(O)CCN2CC(=O)N2CCCCC2)cc1 (stereo unspecified)	/	.	.	/	/	99
Cn1c(SCC(=O)N2CCN(c3cccc(Cl)c3)CC2)nnc1-c1ccncc1	/	.	.	98.0	/	.
C[C@@H]1CCCCO[C@H](CN(C)S(C)(=O)=O)[C@@H](C)CN([C@H](C)CO)C(=O)c2cc(NC(=O)Nc3cccc4ccccc34)ccc2O1	.	.	/	.	.	/
COc1cc(C(=O)OCCCc2cc3ccccc3c(=O)o2)cc(OC)c1OC	.	.	/	.	.	.
Cc1noc(C)c1NC(=O)Nc1ccc2c(c1)C(=O)N([C@H](C)CO)C[C@H](C)[C@H](CN(C)S(=O)(=O)c1ccc(Cl)cc1)O2	.	.	/	.	.	/
c1ccn2cc(-c3ccc4c(c3)OCCO4)nc2c1	.	/	.	.	.	.
CCC(=O)N1CCC2(CC1)CN(C(=O)c1cnccn1)[C@H](CO)c1c2c2ccc(OC)cc2n1C	.	/	/	/	.	/
O=S(=O)(N/N=C\c1ccc2c(c1)OCO2)c1ccc(F)cc1	.	.	.	.	.	86.4
CCNC(=O)[C@@H]1[C@@H](CO)[C@@H]2Cn3c(ccc(-c4ccccc4)c3=O)[C@@H]2N1Cc1ccccc1	.	.	/	/	.	/
CCCCCc1ccc(-c2ccc(=O)[nH]n2)cc1	/	.	.	.	/	.
CCOC(=O)C1=CC[C@@H](c2ccc3ccccc3n2)[C@@H]1C(=O)c1ccccc1	.	/	/	.	.	/
COC(=O)c1ccc(Cn2cc(/C=C\[N+](=O)[O-])c3ccccc32)o1	.	.	.	.	.	.
SMILES	Casp6 inh	PglD DTNB	NSD2 inh	Env fusion inh	F508del corr	ALR inh
CN1/C(=C\C=O)C(C)(C)c2ccccc21	.	/	.	.	.	.
Cc1c(Cl)cnn1CC(=O)NC1C(=O)N2C(C(=O)O)=C(CSc3nnnn3C)CSC12 (stereo unspecified)	/	/	.	.	.	.
CN(C)c1ccc(/C=C/c2ccc3c4ccccc4ccc3[n+]2-c2ccccc2)cc1	38	.	/	.	.	/
CN1[C@@H]2c3ccc(-c4ccccc4)c(=O)n3C[C@@H]2[C@@H](CO)[C@@H]1C(=O)NC1Cc2ccccc2C1	.	.	/	/	.	/
O=C(c1ccc2c(c1)OCO2)N1CC(=O)N2[C@H](CO)[C@@H](c3ccc(C#CC4CCCC4)cc3)[C@@H]2C1	.	/	/	/	.	/
COc1ccc(NC2CCCN(C(=O)COc3ccc(C)cc3)C2)cc1 (stereo unspecified)	.	.	.	.	.	90.2
CN(C)/N=C/c1ccc(OC(=O)c2cccc([N+](=O)[O-])c2)cc1	.	.	.	.	.	98
C[C@@H]1CCCCO[C@H](CN(C)C(=O)C2CCCCC2)[C@@H](C)CN([C@@H](C)CO)C(=O)c2cc(NC(=O)Nc3ccc(F)cc3)ccc2O1	.	.	/	57[16.7 µM]	.	/
O=C(C[C@@H]1CC[C@H](NC(=O)c2ccccc2)[C@@H](CO)O1)NCc1ccncn1	.	.	/	.	.	/
CC(=O)Nc1ccc(NC2CCCCC2NS(=O)(=O)c2ccc(Cl)cc2)cc1 (stereo unspecified)	.	/	.	.	.	99
COc1cc(/C=C/C(=O)O)cc(S(=O)(=O)Nc2ccc3c(c2)OCO3)c1OC	.	.	.	.	.	.
CC(C)(C)c1[nH]c2ccccc2c1/C=N/O	/	/	.	/	/	98.8
COc1cc(C)c(CNc2cccc(C)c2)cc1C	.	/	.	/	.	.
CC(=O)c1cccc(NC(=O)CSCc2ccc(Br)cc2)c1	/	.	.	.	/	.
COCc1ccc(C(=O)N2CCCC(Nc3ccc(C(C)C)cc3)C2)o1 (stereo unspecified)	.	.	.	.	.	93
COc1ccc(C)cc1NC(=O)Nc1cnccn1	.	/	.	.	.	.
C[C@@H]1CN([C@H](C)CO)C(=O)c2cc(NC(=O)c3ccccc3)ccc2O[C@@H](C)CCCCO[C@@H]1CN(C)S(=O)(=O)c1cccs1	/	.	/	.	.	/
O=C(c1ccccc1)N1CC[C@@H]2[C@H]1c1cc(-c3ccc(F)cc3)ccc1N[C@@H]2CO	/	.	/	/	.	/
COc1ccc(N2CCN(C(CNC(=O)c3ccco3)c3cccnc3)CC2)cc1 (stereo unspecified)	/	.	.	/	/	89.0
O=C(NCC[C@@H]1CC[C@@H](NS(=O)(=O)c2ccc(Cl)cc2)[C@H](CO)O1)c1ccccc1F	.	.	/	.	.	/
Cc1nn(Cc2ccccc2)c2c1C(c1cccnc1)C(C#N)=C(N)O2 (stereo unspecified)	/	.	.	/	/	94.6
Cc1ccc(-c2ccc(=O)[nH]n2)cc1	/	/	.	56	/	.
CN(C)CC#Cc1ccc([C@@H]2[C@@H](CO)N3CCCCN(C(=O)C4CCCC4)C[C@@H]23)cc1	.	.	/	/	.	/
Cc1nn(-c2ccccc2)cc1/C=N/O	/	.	.	.	/	.
COc1ccc(NC(=O)Nc2ccc3c(c2)CC(=O)N([C@H](C)CO)C[C@H](C)[C@@H](CN(C)Cc2ccc(Oc4ccccc4)cc2)O3)cc1	.	.	/	.	.	/
COc1cc(CNS(=O)(=O)c2ccc3c(c2)CC(C)N3C(=O)C2CCC2)cc(OC)c1OC (stereo unspecified)	.	.	.	57	.	.
